# From ChEMBL document CHEMBL3988442, “University of Dundee, Small-Polar-MMV Screening Library” (2021)
# The whole screen tested about 48,000 compounds, of which about 13,000 (27%) showed an effect of 50% or more. This is one part of the list.
# Tested on: Wolbachia pipientis
# Assay: Anti-Wolbachia Cell-Based Screen
# Type: functional
# Design: scale not given: in the data most compounds retested in dose-response had high values
# Conditions: 5 µM
row,Structure (SMILES),Percent Effect [%]
1,Cc1cnn(CC2CCCN2Cc2cc(=O)n3c(C)csc3n2)c1 (stereo not given),1.323
2,COc1ccc2[nH]cc(-c3ccnc(N4CCC(C)CC4)n3)c2c1,108.4
3,CC(C)C(C)N(C)C(=O)COc1ccccc1C#N (stereo not given),106.3
4,O=C(CCn1cccn1)NCC(c1cccs1)N1CCOCC1 (stereo not given),0.8626
5,CCCn1cc2c(C(F)F)cc(SCC(=O)O)nc2n1,93.6
6,CCCNc1nc(CS(=O)(=O)c2ccccc2)cs1,-6.524
7,O=C(COc1ccc2c(c1)CCC2)N1CCCC(n2cccn2)C1 (stereo not given),22.49
8,O=C(C1CCCC1)N1CC(c2nc(Cc3ccccc3)no2)C1,3.47
9,O=C(NCCN1CCOC1=O)c1ccc2sccc2c1,-4.154
10,Cc1ccoc1C(=O)N1CC[C@H]2C[C@H](c3nnc(C4CC4)o3)O[C@@H]2C1,102.2
11,COc1ccc(CCNC(=O)C2CCOC2)c(Cl)c1 (stereo not given),-19.93
12,Cc1nc(CN2CCOC(CN(C)c3cccnn3)C2)cs1 (stereo not given),1.717
13,CNc1ncc(CN(C)C(=O)[C@@]23CNC[C@@H]2CN(C2CCCC2)C3)cn1,3.616
14,CCCNC(=O)c1sc(Nc2ccc(Cl)cn2)nc1C,11.67
15,CCC(=O)N(C)CC(=O)Nc1ccc(Br)cn1,-3.099
16,Cc1noc(C)c1C(=O)NCC(c1ccsc1)N(C)C (stereo not given),115.3
17,Cn1cc(C(=O)N2CCCC(Cc3cccc4ncccc34)C2)cn1 (stereo not given),153.9
18,Cc1cc(C)n2c(CCCNS(=O)(=O)c3cccs3)nnc2n1,99.96
19,CCCc1cc(C(=O)NC(COC)c2ccnn2C)no1 (stereo not given),98.08
20,COc1ccc(Cl)cc1-c1cc(NC(=O)CNC(=O)C2CC2)[nH]n1,-9.759
21,NC(=O)NC(CC(=O)NCCc1cccc(F)c1)c1cccs1 (stereo not given),2.392
22,CCn1c(CN(C)C)nnc1C1CCN(Cc2cnc(C)nc2)CC1,-9.341
23,Cc1noc(C)c1C(=O)N1CCCC1c1c(C)nn(C)c1Cl (stereo not given),2.958
24,CCn1nc(C)c2nnn(CC(=O)Nc3cccc(Cl)c3)c(=O)c21,-0.8024

row,Structure (SMILES),Percent Effect [%]
1,CC(=O)N1CCC(N2CCOC[C@H]2c2nc(C(C)(C)C)c[nH]2)CC1,-20.09
2,Cc1ccc(CN2CC[C@H]3[C@H]2CCN3S(C)(=O)=O)s1.O=C(O)C(F)(F)F,-3.604
3,COCCN1CCO[C@@H]2CN(Cc3ccccc3OC)C[C@@H]2C1.O=C(O)C(F)(F)F.O=C(O)C(F)(F)F,1.646
4,Cc1cnc(C)c(N2CCN(CCCc3[nH]nc(C)c3C)CC2)n1,13.39
5,CCOc1ccccc1C(C(=O)O)N(C)Cc1cc(C)[nH]n1 (stereo not given),105.4
6,O=C(CC1CC1)N1CCC2(CC1)C(=O)NCCN2Cc1ccccc1,-11.42
7,CNS(=O)(=O)c1cccc(CNC(=O)CCc2ccsc2)c1,10.65
8,O=C(O)C(F)(F)F.O=C1CC2(CCCCN2C(=O)Cc2ccccc2)CN1c1cccnc1 (stereo not given),-0.631
9,CCc1cc(C(=O)N2CCCC(c3cc(=O)nc4n3CCC4)C2)no1 (stereo not given),113.8
10,Cc1cnc(N2CCC3(CC2)CC3C(=O)NCC2CC2)nc1 (stereo not given),-18.23
11,COc1ccc(CN2Cc3cn(C)nc3C(COCC3CC3)C2)cc1 (stereo not given),10.23
12,O=C(Nc1c(N2CCCC2)cccc1N1CCCC1)c1cnsn1,-3.532
13,COc1ccc(N(C)C(=O)C2CN(C)CCO2)cc1Cl (stereo not given),4.765
14,CC(C)(C(=O)N1CCC(C(N)=O)C1)c1ccccc1F (stereo not given),2.701
15,CCc1nc(C)c(C2CC(=O)Nc3c2c(-c2cccnc2)nn3C)[nH]1 (stereo not given),10.2
16,Cc1cnc(NC(=O)c2cccc(CN(C)Cc3snnc3C)c2)s1,-4.019
17,CCn1ncnc1CN1CCOC(Cc2cccc3ccccc23)C1 (stereo not given),-5.971
18,NC(=O)COc1ccc(C(=O)NCCc2ccco2)cc1,-0.9721
19,CCC(C)(C)NC(=O)c1ccc(-c2ccco2)[nH]c1=O,-18
20,O=C(NC[C@H]1OC[C@@H](NCc2ccccc2)[C@@H]1O)Nc1ccc(F)cc1,-15.63
21,CN1CCN(C2CCN(Cc3noc(-c4ccccc4)n3)CC2)C1=O,-0.9175
22,CCN(Cc1ccc(C#N)cc1F)C(=O)CN(C)CC(N)=O,-8.702
23,CCS(=O)(=O)N1CCC2(CN(c3cc(OC)ncn3)C2)C1,-9.777
24,O=C(C1CCCO1)N1CCC(c2nc(-c3ccccc3)n[nH]2)CC1 (stereo not given),-16.11

row,Structure (SMILES),Percent Effect [%]
1,C=C(C)COc1cccc(C(=O)N(C)Cc2cc(CC)no2)c1,-19.24
2,CN1C[C@@H](C(=O)NC(C)(C)C)[C@@]2(COc3ccc(F)cc3C2=O)C1,107.1
3,O=C(c1cnco1)N1C[C@@H]2CC[C@H](Oc3cccc(F)c3)[C@@H]2C1,-6.458
4,CN1CCc2nc(C3CCCN(S(=O)(=O)N4CCCC4)C3)ncc2C1 (stereo not given),92.03
5,Cc1cc(C)cc(Nc2nc(C)cc(=O)n2CC(=O)NC(C)C)c1,102.2
6,CC(C)N(Cc1ccc(C(=O)O)o1)C(C)C.Cl,-3.405
7,Cc1cc(=O)[nH]cc1C(=O)N1Cc2ccccc2N(C)CC1C (stereo not given),102.2
8,COc1c(CNC2CCN(c3ccccn3)CC2)c(C(C)C)nn1C,112.8
9,CCNC(=O)N1CC[C@@H](CC(=O)O)[C@@H](CC2=NCCc3ccccc32)C1,7.982
10,CNC(=O)C(C)NC(=O)c1ccc(Oc2cccnc2)cc1 (stereo not given),-6.707
11,CS(=O)(=O)NC1CCN(C(=O)c2[nH]c3ccc(Cl)cc3c2Cl)CC1,24.08
12,CN1CC[C@]2(CN(C(=O)[C@H]3CCCO3)C[C@H]2c2ccccc2)C1=O,-10.86
13,O=C(CC1COCCN1C(=O)c1cscn1)c1ccccc1 (stereo not given),5.406
14,O=C(Cc1ccccc1Cl)NCCN1CCC(c2cccs2)CC1,167.3
15,O=C(COc1cccnc1)NCc1nncn1C1CCCCC1,-1.054
16,OC1CCCOC12CCN(c1ncccn1)CC2 (stereo not given),8.98
17,Cc1cc2c(o1)CC(C)(C)CC2NC(=O)CNC(=O)C1CC1 (stereo not given),15.35
18,Cn1nc(C2CCNC2)c2c(C(=O)NC3CC3)cc(C3CC3)nc21 (stereo not given),110
19,COc1cccc(C(=O)NS(=O)(=O)c2cccc(C#N)c2)c1OC,-1.089
20,Cc1ccc(OCCC(=O)NC2CC(=O)N(C)C2)cc1C (stereo not given),-10.49
21,CCn1nc(C)c(CNC(=O)c2cn(CCC3CCCCN3)nn2)c1C (stereo not given),-6.64
22,O=C(CS(=O)(=O)C1CCCC1)NC1CCCc2cc(OC(F)F)ccc21 (stereo not given),-7.219
